# Assay results from PubChem BioAssay.
# The source made the active and inactive calls.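 The calls were made as follows, unless noted: active = inhibition of the reporter signal at or above 50%; inactive = inhibition below 50%.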
# Key:
# [1] = inhibitors of TNFa-induced NFkB p65 translocation, primary screen, imaging, HUVEC, MLSMR starter and 10KST1 sets (AID 438;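 active = inhibition above 20% together with a positive visual image hit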;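 also: compound added about 3h40 before a 20 min TNFalpha stimulation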;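 as to inhibition: signal is the nuclear over cytoplasmic p65 intensity ratio per well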); details: HUVEC TNFa-induced p65 nuclear translocation; cell count: measured here: nuclei count (cytotoxicity indicator), at 2.08 µM; inhibition: at 2 µM, stronger effect = higher value, 0% TNFa-plus-vehicle, 100% no-TNFa wells
# [2] = inhibitors of mutant huntingtin aggregation, primary screen, imaging, exon1htt(103Q)mCFP cells, high-content imaging (AID 483;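 active = visual image review flags a hit and inhibition of aggregation exceeds 20%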;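 also: compound exposure lasted 3 days before fixation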;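 as to nuclei count: percent of the per-plate median nuclei count of sample wells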); details: exon1htt(103Q)mCFP cell line, aggregate imaging, at 2 µM; inhibition of aggregation: stronger effect = higher value; nuclei count: measured here: cell count, toxicity
# [3] = inhibitors of E-selectin induction by TNFa, primary screen, imaging, HUVEC, immunofluorescence, MLSMR starter and 10KST1 sets (AID 487;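 active = visually confirmed hit in the image check and inhibition above 20%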;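 as to inhibition: signal is fraction of cell area covered by stained E-selectin grains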;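 as to nuclei count: 100% = median nuclei count of all wells on the same plate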); details: HUVEC TNFalpha-induced E-selectin immunofluorescence imaging, at 2 µM; inhibition: stronger effect = higher value; nuclei count: measured here: cell number, toxicity
# [4] = molecular target: Voltage-gated potassium channel subunit beta-2 (Rattus norvegicus) (UniProt P62483); experiment: KvBeta enzyme negative modulators, primary screen, biochemical, NADPH fluorescence (AID 622;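 active = fluorescence slope higher than the sample average by over 3 SD, cut at about -0.22 in these data, passing the limit was not always enough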;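 also: slope of raw intensity against log time taken from 70 to 1610 s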); details: recombinant KvBeta, 4-cyanobenzaldehyde reduction, at 10 µM, stronger effect = higher value
# Chain of Voltage-gated potassium channel subunit beta-2 (Rattus norvegicus) (P62483 whole entry, looked up): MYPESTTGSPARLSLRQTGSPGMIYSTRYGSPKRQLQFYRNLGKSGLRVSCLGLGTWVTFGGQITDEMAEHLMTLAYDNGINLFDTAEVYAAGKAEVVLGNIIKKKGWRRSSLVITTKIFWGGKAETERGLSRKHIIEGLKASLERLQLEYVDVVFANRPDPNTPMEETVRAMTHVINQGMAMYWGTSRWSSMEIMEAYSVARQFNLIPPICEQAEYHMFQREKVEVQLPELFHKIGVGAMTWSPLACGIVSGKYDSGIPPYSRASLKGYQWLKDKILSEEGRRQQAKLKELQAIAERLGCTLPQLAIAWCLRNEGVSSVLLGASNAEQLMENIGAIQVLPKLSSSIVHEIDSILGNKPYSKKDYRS
# [5] = molecular target: Voltage-gated potassium channel subunit beta-2 (Rattus norvegicus) (UniProt P62483); experiment: KvBeta positive modulators, primary screen, biochemical, NADPH fluorescence (AID 623;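 active = NADPH fluorescence slope more negative than the mean of all samples by about 3 SD, 99.7% confidence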;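 also: fluorescence intensity change per second fitted from 20 to 320 s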); details: Recombinant KvBeta, NADPH fluorescence decrease slope, 10 min; at 10 µM; stronger effect = lower value
# [6] = molecular target: Alpha-2C adrenergic receptor (Homo sapiens) (UniProt P18825); experiment: modulators of alpha2C/GIRK thallium flux, primary screen, cell-based, HEK293 alpha2C/GIRK1/2 (AID 624;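 active = fluorescence slope after compound addition differing from the mean of all screened samples at 99.7% confidence, in either direction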;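 also: slope of fluorescence ratio to pre-addition baseline per second over 15 to 24 s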); details: thallium flux BTC fluorescence, at 10 µM, actives lie on both sides
# Chain of Alpha-2C adrenergic receptor (Homo sapiens) (P18825 whole entry, looked up): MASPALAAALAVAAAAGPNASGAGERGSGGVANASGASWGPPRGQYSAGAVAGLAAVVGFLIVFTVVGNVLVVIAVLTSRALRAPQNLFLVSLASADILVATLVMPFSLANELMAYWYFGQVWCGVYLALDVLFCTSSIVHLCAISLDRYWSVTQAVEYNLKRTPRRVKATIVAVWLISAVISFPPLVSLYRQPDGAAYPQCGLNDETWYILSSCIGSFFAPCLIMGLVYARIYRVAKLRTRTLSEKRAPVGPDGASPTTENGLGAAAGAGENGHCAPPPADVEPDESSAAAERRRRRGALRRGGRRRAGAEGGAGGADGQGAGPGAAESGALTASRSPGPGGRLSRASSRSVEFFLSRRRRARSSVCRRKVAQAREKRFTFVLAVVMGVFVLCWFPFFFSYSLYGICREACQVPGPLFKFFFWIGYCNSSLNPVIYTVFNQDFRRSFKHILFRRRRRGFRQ
# [7] = inhibitors of Sendai virus-induced IRF3 signaling, primary screen, TLR/RLR signaling modifier project, cell-based, Sendai virus stimulus, luciferase, 10K MLSCN set (AID 602276;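 active = inhibition at or above 50% at 10 µM; inactive = inhibition below 50%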;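 also: firefly luciferase from ISG56 promoter only with Renilla not read in this screen; 0% = Sendai virus plus DMSO and 100% = medium plus DMSO without virus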); details: HEK293 RL24 IRF3 luciferase reporter, at 10 µM, stronger effect = higher value
# [8] = inhibitors of poly I:C-induced TLR3 signaling, primary screen, cell-based, poly I:C stimulus, luciferase, 10K MLSCN set (AID 602277); details: HEK293-TLR3 RL24 IRF3 luciferase reporter, at 10 µM, stronger effect = higher value
SMILES,cell count [1],inhibition [1],inhibition of aggregation [2],nuclei count [2] [%],inhibition [3],nuclei count [3] [%],fluorescence slope [4],NADPH fluorescence slope [5],slope [6],inhibition [7],inhibition [8]
Cc1[nH]n(C(N)=S)c(=O)c1C(c1ccccc1)C(C#N)C#N (stereo not drawn),694,9.6% (inactive),-2.9% (inactive),107,32.6% (inactive),99.1,-0.38 (inactive),5.1e-06 (inactive),0.00522 (inactive),-11.3% (inactive),-18% (inactive)
COCCn1nnnc1C(c1cc2ccc(OC)cc2[nH]c1=O)N1CCc2ccccc2C1 (stereo not drawn),454,7.5% (inactive),-1.5% (inactive),86.9,-43% (inactive),95.9,-0.503 (inactive),-1.3e-05 (inactive),0.00527 (inactive),29.3% (inactive),37.8% (inactive)
Cc1ccccc1NC(=O)CSc1nnc(Cc2cccn2C)n1-c1ccc(F)cc1,813,4.2% (inactive),0% (inactive),98.8,-61% (inactive),114,-0.618 (inactive),1.1e-05 (inactive),0.00577 (inactive),-3.98% (inactive),29.4% (inactive)
Nc1nc(N2CCN(C/C=C/c3ccccc3)CC2)nc2ccccc12,563,7.3% (inactive),2% (inactive),69.5,-58.8% (inactive),139,-0.607 (inactive),-2.5e-05 (inactive),0.00297 (inactive),4.65% (inactive),7.48% (inactive)
CS(=O)(=O)N(CC(=O)Nc1ccc2c(c1)OCCO2)Cc1ccccc1,348,-4.7% (inactive),-2.9% (inactive),107,9.6% (inactive),105,-0.413 (inactive),3.7e-05 (inactive),0.00583 (inactive),8.2% (inactive),17.2% (inactive)
Nc1c(N2CCCCC2)c(=O)[nH]c(=O)n1-c1ccccc1,751,2.4% (inactive),3% (inactive),106,-0.1% (inactive),109,-0.456 (inactive),4.1e-05 (inactive),0.00376 (inactive),-4.05% (inactive),-5.22% (inactive)
Cc1nc(C)c2c(c1C(F)(F)F)-c1ccccc1C2(F)F,397,3.9% (inactive),-0.1% (inactive),108,-30.7% (inactive),107,-0.454 (inactive),-8.2e-06 (inactive),0.00655 (inactive),-9.52% (inactive),98.9% (active)
CCOC(=O)CSc1nc2ccccc2n1CC(=O)N1CCN(c2ccccc2)CC1,436,14.9% (inactive),7.6% (inactive),98,50.8% (inactive),99.5,-0.569 (inactive),2.2e-05 (inactive),0.00504 (inactive),-4.03% (inactive),1.41% (inactive)
CCn1c(SCc2nc(-c3cccs3)no2)nnc1-c1c[nH]c2ccccc12,296,3.4% (inactive),1.2% (inactive),82.9,-1.6% (inactive),102,-0.34 (inactive),1.2e-05 (inactive),0.0036 (inactive),10.2% (inactive),13.6% (inactive)
CCC(C)NC(=O)CS(=O)(=O)Cc1nc(-c2cccc(OC)c2)oc1C (stereo not drawn),638,-1.3% (inactive),-7.7% (inactive),99.2,-44.8% (inactive),107,-0.523 (inactive),2.7e-05 (inactive),0.00702 (inactive),9.35% (inactive),4.33% (inactive)
Cc1nn(-c2ccccc2)c2c1C(O)n1c(nc3ccccc31)S2 (stereo not drawn),453,2.5% (inactive),8.2% (inactive),83,-10.2% (inactive),100,-0.466 (inactive),-0.000266 (inactive),0.00554 (inactive),14% (inactive),28.4% (inactive)
CCOc1cccc(-c2nnc3n2N=C(c2cc(OC)ccc2OC)CS3)c1,404,15.8% (inactive),-30.5% (inactive),10.2,-56.6% (inactive),111,-0.376 (inactive),-2.7e-06 (inactive),0.00667 (inactive),19.6% (inactive),56.7% (active)
CCOC(=O)N1CCC(NC(=O)c2ccc3c(c2)N(CC)CCS3)CC1,382,-2.4% (inactive),-22.2% (inactive),70.3,-62.7% (inactive),114,-0.0283 (active),-5.8e-06 (inactive),0.00586 (inactive),12.8% (inactive),34.1% (inactive)
COC(=O)Cn1c(CN2CCOCC2)nc2c1c(=O)n(C)c(=O)n2C,666,-18.4% (inactive),6.2% (inactive),95.4,-0.7% (inactive),114,-0.418 (inactive),-5.7e-05 (inactive),0.00632 (inactive),6.17% (inactive),32.9% (inactive)
COc1cccc(C2CC(c3ccccc3)n3ncnc3N2)c1 (stereo not drawn),564,4.1% (inactive),-12% (inactive),90.7,17.4% (inactive),82,-0.6 (inactive),-2.8e-05 (inactive),0.00718 (inactive),5.93% (inactive),33.2% (inactive)
Nc1nc(CSc2nc3ccccc3[nH]2)nc(N2CCOCC2)n1,675,-17.6% (inactive),-0.7% (inactive),87.9,-51% (inactive),111,-0.449 (inactive),-3.7e-05 (inactive),0.00382 (inactive),3.37% (inactive),18.9% (inactive)
OCCNCC(O)Cn1ccc2ccccc21 (stereo not drawn),410,-8.2% (inactive),-0.3% (inactive),84.3,-53.1% (inactive),181,-0.624 (inactive),-5e-05 (inactive),0.007 (inactive),12.3% (inactive),16.7% (inactive)
Fc1cccc(-c2cc3nc4c(c(N5CCN(c6cnccn6)CC5)n3n2)CCCC4)c1,468,-3.1% (inactive),-5.2% (inactive),101,-80.1% (inactive),100,-0.622 (inactive),-2.7e-05 (inactive),0.00757 (inactive),-15.7% (inactive),-16.1% (inactive)
CC(C)COc1ccc(-c2nnn(CC(=O)N3CCCC3)n2)cc1,473,-5.5% (inactive),-13.3% (inactive),106,19.6% (inactive),109,-0.564 (inactive),-5.5e-05 (inactive),0.00381 (inactive),-2.78% (inactive),-17.8% (inactive)
O=C(O)CCC1(C(=O)O)OCCc2ccccc21 (stereo not drawn),470,2.9% (inactive),-4.2% (inactive),99.2,-99.4% (inactive),118,-0.599 (inactive),-3.7e-05 (inactive),0.00588 (inactive),8.34% (inactive),17.4% (inactive)
COc1ccccc1NS(=O)(=O)c1ccc(OC)c(OC)c1,401,5.5% (inactive),0.8% (inactive),101,30.1% (inactive),96,-0.484 (inactive),-4.4e-05 (inactive),0.00597 (inactive),1.27% (inactive),24.3% (inactive)
CC(C)CN(CC(C)C)C(=O)C12CCC(C)(C(=O)C1)C2(C)C (stereo not drawn),720,-10.4% (inactive),13.7% (inactive),99.8,-45.3% (inactive),115,-0.452 (inactive),0.000106 (inactive),0.00697 (inactive),-21.4% (inactive),-2.9% (inactive)
CCC(=O)c1ccc(OCC(O)CN2CCN(S(=O)(=O)N3CCCCC3)CC2)cc1 (stereo not drawn),450,1.3% (inactive),-4.1% (inactive),102,-47.7% (inactive),184,-0.592 (inactive),-1.7e-05 (inactive),0.00309 (inactive),14.1% (inactive),9.85% (inactive)
O=C(NCCN1CCCCCC1)c1ccc(N2CCCC2=O)cc1,561,-4.7% (inactive),23.6% (inactive),84.5,60.4% (inactive),24.3,-0.406 (inactive),-4.1e-05 (inactive),0.00534 (inactive),16.9% (inactive),17.9% (inactive)
O=c1oc2c3c4c(cc2cc1-c1nc2ccccc2[nH]1)CCCN4CCC3,451,5.9% (inactive),94.7% [may fluoresce] (active),112,-25.7% (inactive),121,-0.308 (inactive),1.6e-05 (inactive),0.00239 (inactive),-24.1% (inactive),-107% (inactive)
O=C(C1CCCN1S(=O)(=O)c1cccc2cccnc12)N1CCn2c1nc1ccccc12 (stereo not drawn),626,-1.1% (inactive),-15.8% (inactive),117,-28.6% (inactive),124,-0.63 (inactive),-1.3e-05 (inactive),0.00657 (inactive),8.59% (inactive),21.7% (inactive)
COCCn1c(=O)[nH]c2cc(C(=O)N3CCN(Cc4ccc5c(c4)OCO5)CC3)ccc2c1=O,742,-1.6% (inactive),-2% (inactive),122,-20.8% (inactive),115,-0.643 (inactive),-1.6e-05 (inactive),0.00392 (inactive),2.81% (inactive),-1.78% (inactive)
Cc1nccn1CCCN1C(=O)OC2(CCCCC2)C1(C)O (stereo not drawn),350,-3% (inactive),2.3% (inactive),113,-4.4% (inactive),105,-0.522 (inactive),-3.8e-05 (inactive),0.00543 (inactive),4.87% (inactive),17.2% (inactive)
